Screening data (PubChem)
HCV inhibitor: HCV inhibition; Potency, µM (doses to about 41.8 µM), without a hit: top-dose activity change, negative = inhibition, actives largely listed as inhibitors; AID 651820; Huh7.5.1 HCVcc-Cre infection, luciferase reporter, 44 h; 340,000 compounds, 3.4% hits
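1,000 cells/well; 4 h culture; + compound; + HCVcc-Cre (~0.5 moi); 44 h; luciferase substrate, RT 15 min; read 15 sec.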
AMA1-RON2 inh: AMA1-RON2 (P. falciparum) interaction inhibition. 360,000 compounds, 0.2% hits. Potency, µM (highest dose often 58.2 µM), for the others: at the highest dose activity change, negative = inhibition, actives largely listed as inhibitors. AlphaScreen AMA1-biotinylated RON2 peptide binding;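 further: 0% = vehicle wells and -100% = peptide control; nearly all actives have a fitted effect of over 45% in size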
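AMA1 (3D7) with his tag at 25 nM final met compounds first, then biotinylated RON2 peptide at 25 nM; detection used donor plus acceptor beads, 10 µg/mL apiece, read by AlphaScreen after 30 min at room temperature.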
Pf growth 96h: P. falciparum growth inhibition at 96 hours; P. falciparum luciferase reporter growth, 96 h; Potency, µM (doses to about 28.7 µM), inactives show top-dose activity change, negative = inhibition, most hits filed as inhibitors; 320,000 compounds, 6.9% hits
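Compounds incubated with erythrocytes infected by luciferase-expressing P. falciparum (2% hematocrit, 0.05% parasitemia final) for 96 hours, 37 C in 5% CO2. Growth inhibition scored as decreased luciferase luminescence.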
AmpC detergent: AmpC beta-lactamase inhibition with detergent present; AmpC hydrolysis of nitrocefin, absorbance 480 nm, 0.01% Triton; Potency, µM (top dose mostly 114 µM), without a hit: at the top dose activity change, negative = inhibition, usual class: inhibitors; 370,000 compounds, 0.041% hits; AID 485294;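 further: 0% = no-compound wells and -100% = no-enzyme wells; nearly all actives have a fitted effect of over 25% in size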
Target sequence (P00811 whole entry, looked up): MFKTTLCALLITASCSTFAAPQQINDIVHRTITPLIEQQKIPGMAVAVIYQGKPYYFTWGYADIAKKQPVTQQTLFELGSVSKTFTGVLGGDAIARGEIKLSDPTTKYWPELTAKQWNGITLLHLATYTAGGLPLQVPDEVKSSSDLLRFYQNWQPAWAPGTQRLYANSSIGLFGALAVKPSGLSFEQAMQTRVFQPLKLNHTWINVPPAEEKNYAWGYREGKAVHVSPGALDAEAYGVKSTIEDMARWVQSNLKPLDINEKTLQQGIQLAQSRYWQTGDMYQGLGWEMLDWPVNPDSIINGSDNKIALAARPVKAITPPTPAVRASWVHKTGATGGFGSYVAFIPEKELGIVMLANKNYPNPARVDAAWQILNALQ
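AmpC (5.3 nM in the dispensed reagent) in 20 mM phosphate pH 7.0 with 0.01% (detergent screen) or 0.0001% Triton X-100 was preincubated with compounds for 15 min at room temperature. Nitrocefin was then added from an 800 uM solution, and hydrolysis was followed at 480 nm.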
Pf growth 48h: inhibits P. falciparum growth in the first generation, 48 h; Potency, µM (titrated, usually from 28.7 µM), inactives show at the top dose activity change, negative = inhibition, most hits filed as inhibitors; 310,000 compounds, 5.9% hits; P. falciparum luciferase growth in erythrocytes, 48 h
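Here the parasites carry a stable luciferase gene and grow inside erythrocytes in Albumax-based RPMI medium with compound for one erythrocytic cycle. Activity is scored as loss of luminescent signal.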
AmpC inh no detg: inhibitors of E. coli AmpC beta-lactamase without detergent; P00811; AmpC nitrocefin hydrolysis, absorbance 480 nm, 0.0001% Triton; Potency, µM (top dose mostly 57.1 µM), inactives show at the highest dose activity change, negative = inhibition, hits mostly inhibitors; 330,000 compounds, 0.52% hits;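 further: plate controls were no compound for no effect and no enzyme for full effect; nearly all actives have a fitted effect of over 20% in size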
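20 mM phosphate pH 7.0 + 0.01% (detergent screen) or 0.0001% Triton X-100; 5.3 nM AmpC reagent; cpd preinc 15 min RT; nitrocefin (800 uM stock) to start; A480 q20 s × 4 min; Activity was normalised to no-enzyme and no-compound control wells.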
* marks the source's active call; other numbers are inactive results; [ ] = remark or other dose. A selection: hits, their analogues and other compounds. The true share with any hit is near 11%. The call rests on the fitted dose curve; in most records, active means well fitted curve in the direction sought with a large enough effect; inconclusive means small, poorly fitted or top-dose-only effect, or another doubt; inactive means no such curve, though single readings can be large; an effect the other way counts as inactive or inconclusive. Unless noted, on the % scale 0 is the no-effect control and ±100 the full control effect; potency means the concentration at half of the fitted maximal effect.

How did COc1ccc(Nc2cc(C(=O)NCc3cccnc3)c3ccccc3n2)c(OC)c1 do in these assays?
Pf growth 96h: inconclusive; AmpC detergent: 0.2%; Pf growth 48h: 10.8%; AmpC inh no detg: 116.6%

What do the screens show for `N#CCc1nc2ccc(S(=O)(=O)N3CCOCC3)cc2s1`?
HCV inhibitor: inconclusive; AMA1-RON2 inh: 20.8%; Pf growth 96h: 13.1µM*; AmpC detergent: -3.4%; Pf growth 48h: 14.7µM*; AmpC inh no detg: -4.6%

Results for O=c1[nH]c(C2CCN(S(=O)(=O)c3ccccc3C(F)(F)F)CC2)nc2c1nnn2Cc1ccccc1 ?
HCV inhibitor: 18.9%; AMA1-RON2 inh: -15.7%; Pf growth 96h: 2.62µM*; AmpC detergent: 4.1%; Pf growth 48h: 5.86µM*; AmpC inh no detg: 9.5%

What do the screens show for `COc1ccc(-c2cn3c(n2)sc2cc(C(=O)NC4CCCCC4)ccc23)cc1`?
AmpC detergent: 5.2%

Results for O=C(CNc1cc(S(=O)(=O)N2CCOCC2)ccc1N1CCCC1)N1CCc2ccccc21 ?
HCV inhibitor: inconclusive; AMA1-RON2 inh: -8.2%; Pf growth 96h: inconclusive; AmpC detergent: 1.2%; Pf growth 48h: 13.1µM*; AmpC inh no detg: 35.5%

What do the screens show for `Cc1nnsc1C(=O)N/N=C/c1ccccc1`?
HCV inhibitor: 13.2%; AMA1-RON2 inh: -1.6%; Pf growth 96h: inconclusive; AmpC detergent: -3.4%; Pf growth 48h: 6.7%; AmpC inh no detg: 5.0%

How did O=C(C[n+]1cc(-c2ccccc2)n2c1CCC2)Nc1nc(-c2ccc(F)cc2)cs1 do in these assays?
HCV inhibitor: 0.708µM*; AMA1-RON2 inh: -7.7%; Pf growth 96h: 10.4µM*; AmpC detergent: -7.1%; Pf growth 48h: inconclusive; AmpC inh no detg: 112.6%

What do the screens show for `COc1ccc(/C=C2\N=C(C)OC2=O)cc1OC(C)=O`?
HCV inhibitor: 12.7%; AMA1-RON2 inh: 0.8%; Pf growth 96h: 46.4%; AmpC detergent: -11.5%; Pf growth 48h: 6.4%; AmpC inh no detg: -7.1%

Results for Cc1ccc(NC(=O)Cn2c(=O)n(Cc3ccccc3)c(=O)c3c(C)c(C)sc32)c(C)c1 ?
AmpC detergent: 15.5%

How did CCNCCC(CCC(C)C)c1ccc2c(c1)OCO2 (centres undefined) do in these assays?
HCV inhibitor: inconclusive; AMA1-RON2 inh: -10.8%; Pf growth 96h: 2.94µM*; AmpC detergent: inconclusive; Pf growth 48h: inconclusive; AmpC inh no detg: -13.3%

Results for C=CCOc1ccccc1CNc1cccc(F)c1 ?
HCV inhibitor: -7.8%; AMA1-RON2 inh: -6.5%; Pf growth 96h: 10.4µM*; AmpC detergent: -3.2%; Pf growth 48h: -1.5%; AmpC inh no detg: -29.1%

How did Cc1cc(C)cc(-n2nnc(-c3nc(-c4ccc5c(c4)OCO5)no3)c2C)c1 do in these assays?
AmpC detergent: 2.0%

Results for COc1cccc(/C=N/N2CCN(C3c4ccccc4-c4ccccc43)CC2)c1O ?
HCV inhibitor: -11.3%; AMA1-RON2 inh: 0.0%; Pf growth 96h: inconclusive; AmpC detergent: -2.4%; Pf growth 48h: 13.1µM*; AmpC inh no detg: -14.2%

How did O=C(Nc1ccc(Cl)cn1)c1cccc2c(Br)cccc12 do in these assays?
HCV inhibitor: inconclusive; AMA1-RON2 inh: 11.4%; Pf growth 96h: inconclusive; AmpC detergent: -8.7%; Pf growth 48h: 16.0%[0.00184 µM]; AmpC inh no detg: 20µM*

How did CCN(CC)CCNC(=O)c1[nH]c2ccc(OCc3ccccc3)cc2c1C do in these assays?
HCV inhibitor: 10µM*; AMA1-RON2 inh: -9.6%; Pf growth 96h: 10.1%; AmpC detergent: -2.8%; Pf growth 48h: inconclusive; AmpC inh no detg: 151.1%

What do the screens show for `O=C(Cn1cncn1)N/N=C/c1cc([N+](=O)[O-])ccc1O`?
HCV inhibitor: -0.5%; AMA1-RON2 inh: -49.4%; Pf growth 96h: inconclusive; AmpC detergent: 6.8%; Pf growth 48h: inconclusive; AmpC inh no detg: -10.2%

How did Cc1ccccc1C(=O)N1CCN(c2ccc(NC(=S)NC(=O)c3cccs3)cc2)CC1 do in these assays?
HCV inhibitor: inconclusive; AMA1-RON2 inh: 37.3%; Pf growth 96h: -3.0%; AmpC detergent: 0.1%; Pf growth 48h: 9.28µM*; AmpC inh no detg: 57.0%

Results for COc1ccc(N2CCN(CCCNC(=O)c3sc4ncccc4c3-n3cccc3)CC2)cc1 ?
AmpC detergent: 16.1%

Results for COCCCNC(=O)CCc1c(C)nc2nc(-c3cc(OC)cc(OC)c3)nn2c1C ?
AmpC detergent: -7.5%

Results for N#Cc1cnn2c(C(F)(F)F)cc(-c3ccccc3)nc12 ?
HCV inhibitor: -10.7%; AMA1-RON2 inh: -0.6%; Pf growth 96h: 235.9%; AmpC detergent: 0.1%; Pf growth 48h: 10.4µM*; AmpC inh no detg: -18.8%

Results for COCCN(CCOC)c1ncnc2c1c(-c1ccccc1)cn2-c1ccc(C)c(Cl)c1 ?
AmpC detergent: -5.3%

Results for O=C(NCC(c1ccco1)N1CCCC1)c1cc(S(=O)(=O)N2CCCCC2)ccc1Cl (centres undefined) ?
HCV inhibitor: 7.5%; AMA1-RON2 inh: 3.4%; AmpC inh no detg: 1.2%

What do the screens show for `CC(C)c1ccc(NC(c2nnc(-c3ccccc3)o2)c2ccc(F)cc2Cl)cc1` (centres undefined)?
AmpC detergent: 15.7%

What do the screens show for `CCN(CC)S(=O)(=O)c1cc(NC(=O)C(C)N(C)CC(=O)Nc2c(C)cccc2C)ccc1C` (centres undefined)?
HCV inhibitor: inconclusive; AMA1-RON2 inh: 51.4%; Pf growth 96h: 11.7µM*; AmpC detergent: -0.5%; Pf growth 48h: 11.7µM*; AmpC inh no detg: 107.3%

How did COc1ccc(C)cc1NC(=S)N1CCN(c2ccccn2)CC1 do in these assays?
HCV inhibitor: -4.5%; AMA1-RON2 inh: 0.9%; Pf growth 96h: 1.04µM*; AmpC detergent: inconclusive; Pf growth 48h: 24.5%; AmpC inh no detg: -3.8%

What do the screens show for `COC(=O)[C@@]1(Cc2ccc(OC)cc2)[C@H]2c3cc(C(=O)N4CCCC4)n(Cc4ccc(OC)c(OC)c4)c3C[C@H]2CN1C(=O)c1ccccc1`?
HCV inhibitor: 2.1%[8.37 µM]; Pf growth 96h: 1.47µM*; AmpC detergent: inconclusive; Pf growth 48h: inconclusive; AmpC inh no detg: 283.5%

What do the screens show for `CN(C)S(=O)(=O)c1cccc(NC(=O)c2cccc(S(=O)(=O)N3CCCCCC3)c2)c1`?
HCV inhibitor: 7.94µM*; AMA1-RON2 inh: -20.0%; Pf growth 96h: 4.65µM*; AmpC detergent: 0.0%; Pf growth 48h: 13.1µM*; AmpC inh no detg: -22.8%

Results for CCc1cc(C(=O)NNC(=O)CCl)sc1C ?
HCV inhibitor: -15.3%; AMA1-RON2 inh: 43.5%; Pf growth 96h: 1.47µM*; AmpC detergent: 4.4%; Pf growth 48h: 1.04µM*; AmpC inh no detg: -13.5%
